From PubChem BioAssay AID652067 (The Scripps Research Institute Molecular Screening Center, 2013) come the findings set out here.

Hit rate of the full screen: of about 370,000 compounds, about 5,400 (1.5%) were called active.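 Rule for the calls: active = activation above the mean of all tested compounds plus 3 SD (cut at about 5.5% in these data); inactive = the rest.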 Shown is part of a subset that was picked to be rich in actives.

The experiment relates to DAF-12 nuclear receptor (Haemonchus contortus). The experiment can be described thus: H. contortus DAF-12 nuclear receptor activators, primary screen, cell-based, luminescence, HEK293, lit1-tk-luc reporter (AID 652067).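 Note: 100% = response to 3 µM Δ7-dafachronic acid high control.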 The following applies: HEK293 hcDAF-12 lit1-tk-luc reporter, at 6.8 µM, hits give high values, 0% DMSO, 100% Δ7-dafachronic acid.
Regarding `COC(=O)c1c(NC(=O)c2ccc(S(=O)(=O)N3CCOCC3)cc2)sc2c1CCN(C(C)C)C2`, the activation is 2.7% (inactive).
With `c1ccc2sc(NN=C3CCCC3)nc2c1`, the activation was 9.02% (active).
For the compound `COc1cccc(CNC(=O)C2CCCN(c3nc4ccccc4o3)C2)c1OC` (stereo unspecified), the activation was -1.83% (inactive).
With `CCCC1CCC2(CCCN2CCOC(=O)NCc2ccccc2)CC1` (stereo unspecified), the activation is -0.18% (inactive).
To `COc1ccc(N2CCN(C(=O)CNC(=O)c3ccc(C(C)(C)C)cc3)CC2)cc1` belongs -2.42% (inactive).
For `CC(=O)Nc1ccc(S(=O)(=O)NC2Cc3ccccc3C2)cc1`, the activation was -1.07% (inactive).
For `FC(F)(F)Oc1ccc(-c2cn3cccnc3n2)cc1`, the activation was 0.45% (inactive).
For the compound `CCOCCCNC(=O)C(NC(=O)Cc1c[nH]c2ccccc12)c1ccc(OC)cc1` (stereo unspecified), the activation was 5.82% (active).
Take `Cc1nc2ccc(S(=O)(=O)NCC(=O)O)cc2s1`: the activation was -0.41% (inactive).
For the compound `O=C(NC1CCCCC1)C(c1cc2ccccc2o1)n1c(=O)c(-c2ccco2)nc2ccccc21` (stereo unspecified), the activation was 9.06% (active).
The result for `CCOc1ccc(-n2c(SCC(=O)Nc3cc(C)c(NC(=O)c4ccccc4)cc3OC)nnc2-c2cccc(Cl)c2)cc1` reads -2.73% (inactive).
The result for `Cc1ccc(C(=O)Nc2ccc3c(c2)OCCO3)cc1S(=O)(=O)N1CCOCC1` reads 0.29% (inactive).
`C=CCn1c(=O)c(C(=O)Nc2ncccc2O)c(O)c2ccccc21`: the activation was -0.68% (inactive).
As for `CN(C(N)=NC(=O)/C=C/c1ccccc1)C(C#Cc1ccccc1)Cc1ccccc1` (stereo unspecified), the activation is -0.54% (inactive).
Regarding `Cc1no[n+]([O-])c1COc1ccccc1/C=C1\NC(=S)NC1=O`, the activation is -0.17% (inactive).
With `Cn1c(=O)cc(SCC(=O)N2CCCC2)c2cc(Cl)ccc21`, the activation was 0.28% (inactive).
To `COc1ccc2oc(N)c(C=O)c(=O)c2c1` belongs -0.56% (inactive); to `Cc1csc(NC(=O)Nc2ccccc2[N+](=O)[O-])n1`, 13.9% (active); to `COC(=O)[C@]1(C#N)CC(=O)N(CC2CCCCC2)[C@@H]1c1ccccc1`, 0.64% (inactive).
For `COc1ccc(NC(=O)N(C)C[C@@H]2OCCCC[C@@H](C)Oc3ccc(NC(=O)NC4CCCCC4)cc3C(=O)N([C@H](C)CO)C[C@@H]2C)cc1`, the activation was -0.68% (inactive).
On to `Cc1c2cnn(CC(=O)NCCCN3CC(C)CC(C)C3)c(=O)c2c(C)n1Cc1ccc(Cl)cc1` (stereo unspecified), for which the activation is -1.23% (inactive).
`C[C@H](NC(=O)c1ccccc1)C(=O)OCC(=O)c1c[nH]c2ccccc12`: the activation was 4.62% (inactive).
The result for `Cc1[nH]nc2c1C(c1ccc(Br)cc1)NC2=O` (stereo unspecified) reads 1.05% (inactive); that for `CC(C#N)OC(=O)c1cccnc1SCC(=O)Nc1ccc2c(c1)OCO2` (stereo unspecified), 7.41% (active); that for `O=S(=O)(c1ccccc1)N1CCC(c2nc3ccccc3o2)CC1`, 2.42% (inactive).
To `Cc1ccccc1NC(=O)C1CCN(c2ncccn2)CC1` belongs 0.03% (inactive).
